Bioassay records: PubChem BioAssay, several laboratories
DAX1 inh-1: blocks DAX1 repression of SF-1 activated StAR promoter | HEK293T StAR-luciferase reporter, SF-1/DAX-1 repression relief | inhibition, % at 6.8 µM | actives 1.1% (n = 370,000);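 active means inhibition above the mean over all tested compounds plus 3 SD, cut at about 3.6% in these data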;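 further: 0% = DAX-1 cells with DMSO and 100% = cells lacking DAX-1 with DMSO; higher inhibition means more luminescence from relief of DAX-1 repression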
DAX1 inh-2: NR0B1 (DAX1) inhibition; P51843; HEK293 Gal4-DAX1 luciferase reporter, luminescence; inhibition, % at 6.75 µM; actives 0.99% (n = 340,000); AID 504766;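 active means inhibition above the mean over all tested compounds plus 3 SD, cut at about 4.2% in these data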;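 further: 0% = DAX1-transfected cells with DMSO and 100% = empty-vector control cells with DMSO; inhibition shows as a rise in luminescence from relieved DAX1 repression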
Target sequence (P51843 207-470 limits assumed): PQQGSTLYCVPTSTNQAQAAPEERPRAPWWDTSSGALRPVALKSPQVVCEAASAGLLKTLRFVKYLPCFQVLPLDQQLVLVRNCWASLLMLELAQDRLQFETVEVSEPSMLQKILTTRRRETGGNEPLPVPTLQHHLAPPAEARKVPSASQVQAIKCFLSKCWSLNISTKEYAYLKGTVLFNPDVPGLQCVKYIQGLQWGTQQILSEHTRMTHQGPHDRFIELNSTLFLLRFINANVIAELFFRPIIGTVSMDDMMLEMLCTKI
ssDAF-12 act: activators of S. stercoralis DAF-12 nuclear receptor | HEK293 ssDAF-12/GRIP1 lit1-tk-luc reporter, luminescence; % of 3 µM dafachronic acid response | activation, % at 6.8 µM | actives 1% (n = 370,000);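 active means activation above the mean over all tested compounds plus 3 SD, cut at about 0.9% in these data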;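 further: 0% = DMSO-only wells and 100% = 3 µM delta7-dafachronic acid wells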
hcDAF-12 act: activates DAF-12 receptor from parasite H. contortus; AID 652067; activation, % at 6.8 µM; actives 1.4% (n = 370,000); HEK293 hcDAF-12 lit1-tk-luc reporter, luminescence; 0% DMSO, 100% Δ7-dafachronic acid;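 active means activation above the mean of all tested compounds plus 3 SD, cut at about 5.5% in these data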;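 further: 100% = response to 3 µM Δ7-dafachronic acid high control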
PolyA inhibitor: yeast polyadenylation inhibition; S. cerevisiae SKY197-pL101 polyadenylation reporter, beta-gal luminescence; efflux-impaired pdr1/pdr3 knockout yeast; score 100 = 6 SD above DMSO; actives 0.02% (n = 300,000); activity score, % at 12 µM; AID 1875;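 active means lowest replicate activity score at least 50, where 100 means six control SD above control mean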;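 further: yeast exposed to compound for 9 h at 30 °C; higher score means more reporter readthrough which indicates perturbed polyadenylation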
hgDAF-12 ag: agonists of H. glycines DAF-12 nuclear receptor; activation, % at 6.8 µM; actives 1.8% (n = 370,000); HEK293 GAL4-hgDAF12 UAS-luciferase reporter, agonist luminescence; normalized to butyrate control;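 active means activation above a cutoff set at the mean of all screened compounds plus 3 SD, cut at about 10% in these data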;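 further: 0% = DMSO wells and 100% = sodium butyrate wells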
DAX1 inh confirm: NR0B1 (human) inhibition, confirmation; shares compounds with DAX1 inh-1; HEK293T StAR-promoter luciferase reporter, SF-1/DAX-1 repression; inhibition, % at 6.8 µM; actives 87% (n = 2,400); AID 652134;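 active means inhibition above the average of every tested compound plus 3 SD, cut at about 3.8% in these data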;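 further: 0% = DAX-1 cells with DMSO and 100% = no DAX-1 control cells with DMSO; active compounds raise luminescence by relieving repression of the StAR reporter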
Target sequence (P51843 whole entry, looked up): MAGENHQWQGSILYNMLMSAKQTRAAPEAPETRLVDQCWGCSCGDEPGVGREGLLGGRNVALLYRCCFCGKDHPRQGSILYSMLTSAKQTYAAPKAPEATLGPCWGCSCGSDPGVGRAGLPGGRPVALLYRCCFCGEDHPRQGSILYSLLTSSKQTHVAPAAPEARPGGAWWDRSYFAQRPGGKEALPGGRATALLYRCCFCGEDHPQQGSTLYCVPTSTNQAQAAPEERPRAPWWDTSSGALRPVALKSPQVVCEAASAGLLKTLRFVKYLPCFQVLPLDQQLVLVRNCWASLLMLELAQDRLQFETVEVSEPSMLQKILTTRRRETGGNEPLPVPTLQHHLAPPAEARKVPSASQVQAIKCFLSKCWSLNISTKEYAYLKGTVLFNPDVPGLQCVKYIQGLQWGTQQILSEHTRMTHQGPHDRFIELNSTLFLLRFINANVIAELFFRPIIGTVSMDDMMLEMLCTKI
SF1 mutant ctr: counter-screen for DAX1 inhibitors: nonselective inhibitors with SF-1 AF2 mutant; shares compounds with DAX1 inh-1; HEK293 StAR-luciferase, luminescence; inhibition, % at 6.8 µM; actives 78% (n = 2,400);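 active means inhibition above the mean of all tested compounds plus 3 SD, cut at about 3% in these data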;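 further: 0% = DAX-1 transfected cells with DMSO and 100% = cells without DAX-1 with DMSO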
Numbers without * were called inactive; . = no result given. Only some compounds are listed: those with a hit (about 4.1% of all), similar ones and a draw of the others.

SMILES | DAX1 inh-1 | DAX1 inh-2 | ssDAF-12 act | hcDAF-12 act | PolyA inhibitor | hgDAF-12 ag | DAX1 inh confirm | SF1 mutant ctr
Cc1cc(C(=O)CSc2nnc(N)s2)c(C)n1C1CC1 | 5.6* | 1.5 | 0.1 | 0.2 | -19.3 | 4.1 | 4.1* | 2.8
O=C(c1ccc(F)cc1)n1ccc(-c2cnc(-c3ccccc3)s2)n1 | 5.0* | 2.6 | 0.9* | 5.9* | -4.9 | 12.8* | 12.5* | 5.5*
CN1[C@@H](Cc2ccccc2)COc2cccc(N3CCCC3)c2S1(=O)=O | -0.2 | . | -1.8 | -0.8 | . | 4.3 | . | .
Cc1ccc(C(=O)CC(=O)COc2ccc(Cl)cc2C)cc1 | -0.4 | 0.4 | -1.4 | -1.1 | 20.8 | -0.9 | . | .
C=CCNc1ccc2c(c1)OC[C@H](Cc1ccccc1)NS2(=O)=O | 0.7 | . | -1.0 | 0.1 | . | -3.1 | . | .
O=C(NCCc1ccccc1)OCc1cn(Cc2ccccc2Cl)nn1 | 0.2 | . | -0.8 | -1.8 | . | 0.9 | . | .
COc1ccc(-c2nc3ccccc3[nH]2)cc1 | 6.8* | -2.1 | 0.3 | 5.8* | -7.6 | 12.1* | 15.3* | 6.1*
COc1ccc(/C(N)=N/OC(=O)C2CCCCC2)cc1OC | 6.0* | 1.5 | -0.6 | 1.1 | -6.5 | 6.4 | 3.5 | 3.6*
COc1ccc(NC(=O)CSc2nccn2Cc2ccco2)cc1 | 5.2* | 0.8 | -0.1 | 1.0 | 15.3 | 8.2 | 6.8* | 6.0*
O=C(C[C@H]1C[C@@H]2c3cc(NC(=O)c4cccnc4)ccc3O[C@@H]2[C@H](CO)O1)NCc1ccncc1 | -0.1 | 0.5 | -1.4 | 0.2 | . | 0.3 | . | .
Cc1ccc(Nc2nc(-c3ccc(O)c(O)c3)cs2)nc1 | -0.8 | . | -1.8 | -0.7 | 27.3 | -1.3 | . | .
CN1CCN(C(=O)c2ccc3c(Cl)c4c(nc3c2)CCCC4)CC1 | 5.8* | 0.5 | -1.2 | -0.5 | 6.6 | 0.9 | 4.8* | 2.5
COc1ccc(N2C(=O)c3n[nH]c(C(C)C)c3C2c2ccc(C)cc2)cc1 (stereo not given) | -0.4 | . | -0.6 | -1.1 | . | 1.1 | . | .
c1cncc(-c2nc3ccccc3o2)c1 | 0.5 | -0.4 | -1.0 | -0.8 | -7.7 | 0.9 | . | .
O=C(NCCc1ccccn1)c1ccc(OC2CCN(CCc3ccccc3)CC2)cc1 | 5.8* | 0.7 | -0.1 | 3.1 | 7.2 | 12.4* | 9.1* | 4.1*
O=C(NNC(=O)c1cc(-c2ccncc2)nc2ccccc12)c1ccccc1F | 2.4 | 1.7 | -0.7 | 4.0 | . | 4.3 | . | .
CCOC(=O)c1c(NC(=O)c2cccs2)sc(CC)c1-c1cccs1 | -0.6 | 0.0 | -0.6 | -1.6 | -14.8 | 1.9 | . | .
COc1ccc(-c2cc3c(o2)CCCC3OCCN2CCOCC2)cc1 (stereo not given) | 4.7* | . | -1.0 | 3.0 | . | 3.5 | 5.7* | 3.0*
O=C(Nc1ccc(NS(=O)(=O)c2ccccc2)c(Cl)c1)c1ccccc1 | -0.8 | -1.4 | -1.7 | -1.7 | . | 0.2 | . | .
COc1cc(NC(=O)CCCN2C(=O)NC(C)(C)C2=O)cc(OC)c1 | 4.8* | 0.8 | -0.9 | 0.3 | . | -2.6 | 1.8 | 0.1
Cc1cccc(C)c1OC(=O)CN(c1ccc(Cl)cc1)S(C)(=O)=O | -0.9 | -0.1 | -0.8 | -2.5 | -8.9 | 0.3 | . | .
CCSc1cc(C)nc2c(-c3ccc(Cl)cc3)c(C)nn12 | -1.1 | 0.5 | -1.6 | -1.9 | -7.7 | 0.6 | . | .
O=C(C[n+]1ccc2ccccc2c1)c1ccc2ccc3ccccc3c2c1 | 5.3* | . | -0.8 | 0.6 | . | 1.8 | -3.1 | -1.2
CC(C)C(=O)Nc1ccc(Nc2ccccc2)cc1 | -0.1 | -1.2 | -1.1 | -1.6 | 16.8 | 9.1 | . | .
CCSc1nc(=S)n(Cc2ccccc2)c(C)c1C(C)=O | 0.3 | -1.0 | -0.6 | -0.8 | 6.6 | -1.4 | . | .
SMILES | DAX1 inh-1 | DAX1 inh-2 | ssDAF-12 act | hcDAF-12 act | PolyA inhibitor | hgDAF-12 ag | DAX1 inh confirm | SF1 mutant ctr
O=C(CC1OC(=O)c2ccccc21)NCC1COc2ccccc2O1 (stereo not given) | 1.5 | -1.1 | -1.0 | -0.7 | -8.9 | 0.5 | . | .
COc1ccc(OC)c(CN2CCN(C(=O)CN3C(=O)NC4(CCCC4)C3=O)CC2)c1 | 4.9* | -0.3 | -1.3 | -0.8 | -10.5 | -0.1 | -2.2 | -0.1
COCCNc1c(-c2cc3ccc(C)c(C)c3[nH]c2=O)nc2ccccn12 | 4.9* | -0.1 | -0.9 | 2.6 | 12.5 | 10.4 | 6.1* | 3.3*
O=C(NC1CCCCC1)C(c1ccc(F)cc1)N(C(=O)c1csnn1)C1CCCC1 (stereo not given) | 0.2 | 0.8 | -0.8 | -0.6 | -12.0 | -0.2 | . | .
CN1CCN(C(=O)CN(C)S(=O)(=O)c2cc(Cl)ccc2Cl)CC1 | 0.1 | -1.0 | -1.0 | -1.2 | -3.5 | 0.5 | . | .
CC1(C)CC(=O)C=C(Nc2ccccc2NC(=O)c2ccc(F)cc2F)C1 | -0.6 | . | -1.3 | 0.5 | . | 1.5 | . | .
Cc1occc1-c1nnc(SCC(=O)NCCc2ccccc2)o1 | 0.1 | 0.6 | -0.1 | -1.6 | 10.2 | 4.3 | . | .
CCN(C(=O)CSc1ncccn1)c1c(N)n(Cc2ccccc2)c(=O)[nH]c1=O | 4.7* | 1.3 | -1.2 | 0.1 | . | 0.5 | 1.4 | 1.6
COc1ccc(C(=O)CSc2nccn2C)c(OC)c1 | 6.9* | 1.1 | -0.3 | 2.7 | 21.1 | 11.1* | 5.5* | 2.6
CC(CC(=O)N(CCC1=CCCCC1)c1c(N)n(Cc2ccccc2)c(=O)[nH]c1=O)c1ccccc1 (stereo not given) | 6.3* | 1.4 | -0.8 | 0.2 | 3.6 | 1.2 | 1.0 | -2.3
CCOC(=O)c1cn2nc(Oc3ccc(C(=O)OC)cc3)ccc2n1 | -0.2 | -1.4 | -0.6 | 0.0 | -0.7 | 0.2 | . | .
Cn1ccnc1SCC(=O)Nc1ccc(SC(F)F)cc1 | 6.2* | 0.9 | 0.1 | 1.7 | . | 5.0 | 8.4* | 5.3*
COc1ccc(OCCC(=O)OCC(=O)NC(=O)NC2CCCCC2)cc1 | -0.6 | -0.5 | -1.1 | 0.5 | -6.9 | 2.6 | . | .
O=C1Nc2ccccc2N(C(=O)c2ccc(-c3ccccc3)cc2)C1c1nc2ccccc2[nH]1 (stereo not given) | 19.8* | . | 0.8 | 9.1* | . | 25.6* | 8.2* | 4.8*
O=C(COc1ccc(F)cc1)Nc1ccc2c(c1)OCCO2 | 5.0* | 0.9 | -0.6 | 3.7 | -5.2 | 10.2 | 4.2* | 2.7
